Measured values: PubChem BioAssay (NCI)
The panel holds about 83,000 compounds, 20% with a hit somewhere; the sample as a whole holds those more often.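 Negative percent growth values reflect cell death: -40 means 40% of the cells present at the start died, and -100 means all died.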 A number with no mark means an inactive call. Calls of active or inactive are those of the source. The calls were made as follows: active = growth percent below 10; inactive = the rest.

Tested on: HOP-62 NSCLC
Assay: NCI-60 one-dose screen, 48 h (100 = growth as untreated, 0 = no growth, -100 = all killed)
Conditions: 10 µM unless noted

Compound | growth
COc1cccc(/C=C2\Oc3cc(OCCN4CCCC4)ccc3C2=O)c1 | 96.3%
COc1ccc(-c2nc3ccc(-c4nc5ccc(N6CCN(c7ccncc7)CC6)cc5[nH]4)cc3[nH]2)cc1OC | 61%
Cc1ccc(C2=NN3C(C2)c2cc(Br)ccc2OC32CCN(Cc3ccccc3)CC2)o1 (centres undefined) | 104%
COc1cc2c(cc1-c1c(C)noc1C)ncc1nc(-c3ccccn3)n([C@H](C)COC(F)F)c12 | 40.9%
Cc1oc(-c2ccc(Cl)cc2Cl)cc1C(=O)Nc1nccs1 | 85.4%
COc1ccc2c(c1)c(-c1nonc1-c1cn(C)c3ccccc13)cn2C | 33.1%
COC(=O)c1ccc(NC(=O)c2ccc(-c3cccc([N+](=O)[O-])c3)o2)cc1 | 107%
COc1cccc(C2=NN3C(C2)c2cc(Br)cc(OC)c2OC32CCN(Cc3ccccc3)CC2)c1 (centres undefined) | 105%
O=C1c2cc3c(cc2-c2c1c1cc(F)c(F)cc1c(=O)n2CCCn1ccnc1)OCO3 | 1.96% (active)
Cc1ccc2c(C(C[N+](=O)[O-])c3ccccc3F)c(-c3ccccc3)[nH]c2c1 (centres undefined) | 36.2%
Cc1ccccc1COc1ccc(-c2onc(C)c2-c2ccc(Cl)cc2)cc1 | 51.6%
COC[C@H](C)n1c(C2CCOCC2)nc2cnc3cc(-c4c(C)noc4C)c(OC)cc3c21 | 39.8%
C#CCOc1ccc2ncnc(NCc3cccc(NC(=O)CCl)c3)c2c1 | 0.209% [8.25 µM] (active)
COc1cc(-c2nn(C)nc2-c2cc3ccccc3s2)cc(OC)c1OC | 32.7%
